Assay outcomes from PubChem.
Shiga toxin inh – A qHTS for Small Molecule Inhibitors of Shiga Toxin; Vero cells, Shiga toxin protein synthesis inhibition reporter; inhibition, % at 38.7 µM; 290,000 tested, 9.2% active; in the data active = inhibition mostly above about 28%, no sharp cut-off; inactive = mostly below about 43%; note: 0% is about no effect
Pf growth 48h – Primary qHTS for delayed death inhibitors of the malarial parasite plastid, 48 hour incubation | P. falciparum luciferase growth in erythrocytes, 48 h | Potency, µM (top dose mostly 28.7 µM), inactives show at the top dose activity change, negative = inhibition, hits mostly inhibitors | 310,000 tested, 5.9% active; note: potency is the fitted concentration of half-maximal effect; % is set by controls: 0 for no effect and ±100 for the full control effect
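Growth was read as firefly luciferase luminescence after a 48 h, 37 C, 5% CO2 exposure of compounds to reporter-bearing P. falciparum cultures (0.1% parasitemia, 2% hematocrit final) in Albumax-supplemented RPMI 1640.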
AMA1-RON2 inh – qHTS for Inhibitors of AMA1-RON; Towards Development of Antimalarial Drug Lead: Primary Screen; Plasmodium falciparum AMA1 (3D7) - RON2 peptide interaction; AID 720542, 2013; Potency, µM (highest dose often 58.2 µM), inactives show at the top dose activity change, negative = inhibition, usual class: inhibitors; 360,000 tested, 0.2% active; AlphaScreen AMA1-biotinylated RON2 peptide binding;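 note: potency is the fitted concentration of half-maximal effect; 0% = vehicle wells and -100% = peptide control; nearly all actives have a fitted effect of over 45% in size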
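AMA1 (3D7) with his tag at 25 nM final met compounds first, then biotinylated RON2 peptide at 25 nM; detection used donor plus acceptor beads, 10 µg/mL apiece, read by AlphaScreen after 30 min at room temperature.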
Pf growth 96h – Primary qHTS for delayed death inhibitors of the malarial parasite plastid, 96 hour incubation. P. falciparum luciferase reporter growth, 96 h. 320,000 tested, 6.9% active. Potency, µM (series often up to 28.7 µM), without a hit: at the highest dose activity change, negative = inhibition, most hits filed as inhibitors; note: potency is the fitted concentration of half-maximal effect; % is set by controls: 0 for no effect and ±100 for the full control effect
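96 h incubation, 37 C, 5% CO2, of luciferase-reporter P. falciparum-infected RBCs (2% hematocrit, 0.05% parasitemia final) with test compounds; endpoint luminescence.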
SARS PLpro yeast – qHTS of Yeast-based Assay for SARS-CoV PLP; S. cerevisiae expressing SARS-CoV PLpro, growth rescue; Potency, µM (series often up to 32.9 µM), without a hit: at the highest dose activity, positive = growth rescue, usual class: activators; 330,000 tested, 0.19% active; calls by dose curve; note: potency is the fitted concentration of half-maximal effect; 0% is about no effect; nearly all actives have a fitted effect of over 55% in size
Cycloheximide cs – Cycloheximide Counterscreen for Small Molecule Inhibitors of Shiga Toxin. cell reporter, cycloheximide protein synthesis inhibition counterscreen. max response, %. 300,000 tested, 12% active; in the data active = max response mostly above about 13%, no sharp cut-off; inactive = mostly below about 14%; note: read at 38.3 µM for the half of the compounds with a filed dose; 0% is about no effect
* hit, by the source's call; i = inactive; ? = inconclusive; / = not tested or not shown. Rows were chosen to be rich in hits. Some 19% of all compounds tested hit in one or more screens of this group. Unless noted, calls come from the whole dose curve; as a rule, active = well fitted curve in the direction sought with a large enough effect; inconclusive = small, poorly fitted or top-dose-only effect, or another doubt; inactive = no such curve, though single readings can be large; an effect the other way counts as inactive or inconclusive.

SMILES	Shiga toxin inh	Pf growth 48h	AMA1-RON2 inh	Pf growth 96h	SARS PLpro yeast	Cycloheximide cs
Cc1ccccc1SC1CCN(Cc2nc(C3CC3)no2)CC1	25.2	-1.0%	-1.7%	?	-0.2%	19.3*
O=C(NCc1cccs1)c1ccncc1	15.9	33.4%	0.1%	/	6.3%	-0.7
COCCN(C(=S)Nc1ccc(Cl)cc1OC)C1CCN(C(C)=O)CC1	-6.2	-0.7%	-18.6%	15.0%	-0.6%	-5.8
COc1ccc(CNC(=O)C(=O)NCc2ccncc2)cc1	-5.4	7.5%	-25.9%	19.7%	-0.6%	10.3
CCSc1nnc(NC(=O)CC)s1	-7.8	/	0.0%	-33.9%	9.2%	-3.8
Cc1noc(C)c1COc1ccccc1C(=O)NCc1ccco1	/	?	-0.4%	?	2.1%	/
Cc1ccc(NC(=O)c2cc(-c3cccs3)on2)cc1C	169.6*	455.7%	2.5%	?	-0.5%	56.9*
O=C(NCc1ccc(Cl)cc1)c1ccc2c(=O)n(CC3CCCO3)c(=S)[nH]c2c1 (stereo not given)	1.4	-28.7%	17.5%	11.7µM*	0.7%	-3.2
Cc1ccccc1Nc1nnc(SCC(=O)c2c(N)n(C3CC3)c(=O)[nH]c2=O)s1	/	?	8.4%	?	2.0%	/
O=C(c1cc(C2CC2)on1)N1CCN(c2ccccc2)CC1	46.7*	/	-1.8%	?	0.9%	24.0*
COc1ccc(CN(C)C(=S)Nc2ccc(Cl)cc2)cc1	-1.8	-15.6%	0.0%	2.1%	0.7%	1.4
O=C(Nc1ccc([N+](=O)[O-])cc1)Nc1cnccn1	-32.2	?	-3.0%	?	-2.3%	1.6
c1ccc(OCc2nnc(-c3ccccc3)o2)cc1	117.8*	102.8%	-0.6%	171.6%	1.6%	26.4*
COc1ccc(NC(=S)NC(NC(=O)C(C)C)C(Cl)(Cl)Cl)c([N+](=O)[O-])c1 (stereo not given)	-2.7	2.62µM*	-12.4%	50.4%	-4.7%	5.4
CN(C)c1ccc(N2C(=O)CSC2=S)cc1	61.9*	7.8%	-22.6%	5.22µM*	0.4%	19.3*
COc1ccc(-c2nc[nH]c2[N+](=O)[O-])cc1	-4.9	15.8%	5.3%	?	-6.5%	12.6
Cc1ccc(-n2c(SCC(=O)NCCN3C(=O)CSC3=O)nnc2-c2ccccc2F)cc1	-1.1	-12.2%	-0.6%	14.7µM*	4.6%	-1.5
CC(C)CC(NC(=O)OC(C)(C)C)c1cn([C@@H](CCC(=O)OC(C)(C)C)C(=O)N2CCN(C(=O)OC(C)(C)C)CC2)nn1 (stereo not given in full)	14.4	?	9.4%	10.4µM*	0.0%	-2.1
O=C(CN1C(=O)/C(=C\c2ccccc2Cl)Oc2ccccc21)NCc1cccnc1	-17.2	-13.1%	17.7%	-36.8%	3.9%	8.7
CCOC(=O)C1CCCN(C(=O)c2ccc3oc(Cc4ccccc4)nc3c2)C1 (stereo not given)	75.8*	-4.5%	5.9%	16.2%	-7.3%	48.5*
O=C1NC(=S)/C(=C\c2ccc(-c3ccccc3Cl)o2)S1	31.3*	25.3%	0.3%	-9.8%	-49.2%	10.8
O=C(O)c1cc([N+](=O)[O-])cc([N+](=O)[O-])c1N1CCN(c2cccc(C(F)(F)F)c2)CC1	4.4	15.5%	-3.4%	25.6%	-0.2%	9.6
CN(C)c1ccc(C(=O)C=Cc2ccc([N+](=O)[O-])cc2)cc1	/	/	-8.6%	/	/	/
COc1cc(OC)c(NC(=O)CS(=O)(=O)Cc2nc(-c3ccc(C)cc3)oc2C)cc1Cl	46.0	/	-7.1%	8.28µM*	10.1%	2.8
COc1ccc2oc(-c3ccccc3)c(C(N)=O)c2c1	33.8	29.9%	-1.5%	29.0%	3.5%	27.6*
SMILES	Shiga toxin inh	Pf growth 48h	AMA1-RON2 inh	Pf growth 96h	SARS PLpro yeast	Cycloheximide cs
COc1ccccc1/C=C1\SC(=S)N(CCC(=O)Nc2nnc(C)s2)C1=O	2.2	45.0%	-7.2%	?	4.5%	0.6
CCCc1ccc(-c2cc(C(=O)NCCc3ccc(S(N)(=O)=O)cc3)c3ccccc3n2)cc1	94.7*	166.9%	2.6%	i	5.0%	54.3*
Oc1c(Cl)cc(CN2CCCCC2)c2cccnc12	-5.5	3.7µM*	/	1.4%	21.4%	-0.8
O=C1NC(=O)/C(=C/c2ccccc2Cl)N1	-8.8	/	0.9%	?	-1.4%	-0.8
O=C(Nc1ccccc1)C1=C[C@@H](C2CCCCC2)C[C@@H](OCc2ccc(CO)cc2)O1	84.0*	?	-8.0%	?	-2.2%	40.5*
COc1ccc(NC(C)C(=O)Nc2cccc(S(=O)(=O)N3CCOCC3)c2)cc1OC (stereo not given)	/	/	5.1%	/	-1.3%	/
CCOC(=O)C1CCN(C(=O)Cn2nc(C)n3c(cc4cc(F)ccc43)c2=O)CC1	1.1	3.6%	2.7%	42.3%	7.0%	-3.4
COc1ccc(CN(C(=O)c2nsc(Cl)c2Cl)C(C(=O)NC2CCCCC2)c2ccc(OC)cc2)cc1 (stereo not given)	-3.6	?	-19.9%	?	-5.4%	-2.2
N/C(=N\OC(=O)c1ccco1)c1cccnc1	108.6*	44.3%	6.0%	62.7%	0.2%	34.4*
Cc1onc(-c2ccccc2)c1C(=O)Nc1nnc(CC(C)C)s1	-6.4	11.5%	2.3%	-1.0%	1.3%	-2.3
C=CCn1c(SCC(=O)Nc2cccnc2Cl)nnc1-c1ccc(C(C)(C)C)cc1	31.2	-13.7%	2.5%	?	4.1%	13.0*
C(=C\c1ccccn1)/c1cccnc1	66.7*	104.5%	/	107.3%	-2.6%	21.2*
C/C(=N\NC(=O)c1ccoc1C)c1cccnc1	0.0	52.8%	0.5%	i	16.9%	42.1*
CCOc1ccc(Oc2ccc(C(F)(F)F)cc2N)cc1	44.2	28.7%	4.4%	-5.0%	1.2%	15.8*
Cc1ccc(NC(=O)COC(=O)c2cccc3c(=O)c(C)c(-c4ccccc4)oc23)cc1	-12.6	11.4%	14.4%	-8.1%	-1.8%	-5.1
CCc1ccccc1N(CC(=O)NC(C)c1ccccc1)S(C)(=O)=O (stereo not given)	/	-9.2%	7.1%	-3.2%	-1.7%	0.8
Cc1ccc(C(=O)NCc2ccccn2)cc1NC1=NC2CS(=O)(=O)CC2S1 (stereo not given)	1.0	50.4%	9.5%	49.4%	1.4%	-1.6
CCOC(=O)[C@H]1[C@H]2COc3ccc(Br)cc3[C@@H]2N2C(=O)CN(Cc3ccc(F)cc3)C(=O)[C@@]12C	/	13.1µM*	8.6%	?	-12.6%	/
CCS(=O)(=O)n1nc(-c2ccc(Cl)cc2)nc1N	30.0	32.9%	0.2%	-12.7%	9.8%	14.7
CCc1nc(SCC(=O)Nc2ccc([N+](=O)[O-])cc2)n[nH]1	-10.2	28.7%	6.2%	-27.8%	-0.3%	-1.9
COc1ccccc1NC(=O)C(C)N(C)Cc1ccc(Cl)s1 (stereo not given)	10.5	8.28µM*	?	?	-7.7%	4.1
O=c1cc(O)c2sc(Nc3ccc(F)c(Cl)c3)nc2[nH]1	1.8	?	4.2%	3.7µM*	-0.1%	2.9
COc1ccc(-c2cc(C(=O)Nc3cc(Cl)ccc3OC)no2)cc1	-11.1	6.4%	1.0%	7.1%	1.3%	-2.8
FC(F)(F)c1cccc(NC(=S)NNC(=S)Nc2ccc(Cl)cc2)c1	24.5	?	/	11.7µM*	-18.5%	2.9
